# Screens: PubChem BioAssay, National Center for Advancing Translational Sciences (NCATS)
# RGS4 inh: inhibitors of human regulator of G protein signaling 4; Transcreener GDP fluorescence polarization, RGS4-accelerated GTP hydrolysis; Potency, µM (highest dose often 114 µM), without a hit: at the top dose activity change, negative = inhibition, actives largely listed as inhibitors; AID 504845; hit rate 0.039% among 390,000; P49798; note: potency is the fitted concentration of half-maximal effect; % is set by controls: 0 for no effect and ±100 for the full control effect; nearly all actives have a fitted effect of over 75% in size
# Target sequence (P49798 whole entry, looked up): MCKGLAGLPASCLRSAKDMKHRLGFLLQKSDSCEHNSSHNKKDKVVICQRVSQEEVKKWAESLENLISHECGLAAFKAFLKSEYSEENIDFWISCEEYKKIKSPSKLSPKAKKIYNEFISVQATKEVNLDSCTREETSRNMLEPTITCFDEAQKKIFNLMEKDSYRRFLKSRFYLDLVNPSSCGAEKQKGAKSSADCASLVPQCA
#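 MLSMR compounds (23 nl, pin-transferred) preincubated 10 min at room temperature with a 500nM (2x) first reagent, then RGS4 at 900nM (2x) plus Transcreener GDP mix added; fluorescence polarization (620/688 nm) read before and after 90 min at 30 °C.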
# BRCA1 expr act: BRCA1 expression activation | AID 624202 | Potency, µM (titrated, usually from 46.1 µM), for inactives: top-dose activation, usual class: activators | MCF7-BRCA1-FFLuc reporter, luminescence, 48 h; response scale: scaled: vehicle 0%, 10 µM genistein 100% | hit rate 1.1% among 380,000; note: potency is the fitted concentration of half-maximal effect; nearly all actives have a fitted effect of over 80% in size
#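 Activators of BRCA1 expression were detected as increased firefly luciferase luminescence in engineered MCF7 cells after 48 h compound incubation. Signals were scaled to genistein 10 microM as full activation.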
# LDHA inh: LDHA (human) enzyme inhibition; P00338; activity change, % (values are at about 110 or 230 µM); hit rate 0.15% among 480,000; purified LDHA, NADH/diaphorase-resazurin fluorescence; stronger effect = lower value; in the data active = activity change below about -30%; inconclusive = mostly about -25% to -30%;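 note: plate controls were DMSO wells for no effect and wells without enzyme for full effect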
#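 LDH5 2 nM; NADH 0.06 mM, pyruvate 0.2 mM; 200 mM Tris pH 7.4, EDTA, Tween-20; 5 min RT. Detection: diaphorase 0.133 mg/mL + resazurin 37 µM, fluorescence ex540/em590 at 0 and 20 min; normalized to enzyme-free and DMSO wells.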
# p53 reactivator: re-activators of mutant p53 | H1299 p53-A138V BP100-luciferase reporter, luminescence, 24 h | hit rate 0.063% among 320,000 | AID 504706 | Potency, µM (highest dose often 92.2 µM), for the others: top-dose activity change, positive = activation, usual class: activators; note: potency is the fitted concentration of half-maximal effect; % of control where 0% means no effect; nearly all actives have a fitted effect of over 45% in size
#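 p53-null H1299 cells stably carrying temperature-sensitive p53-A138V and a BP100-luciferase reporter were pinned with compounds (4-point, 1:5 series) and held 24 hrs at 37 deg C. Luminescence was read 10 min after detection reagent.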
# PTHR1 ag: PTHR1 (human) receptor agonism; Potency, µM (highest dose often 115 µM), without a hit: at the highest dose activation, actives largely listed as activators; hit rate 0.075% among 410,000; HEK293 GP2 PTHR1 cells, GloSensor cAMP luminescence, 1 h; Q03431; note: potency is the fitted concentration of half-maximal effect; nearly all actives have a fitted effect of over 55% in size
#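 HEK-293-derived GP2 cells expressing PTHR1 and a GloSensor cAMP reporter, 3,000/well, plated overnight, given luciferin plus IBMX (each 0.5 mM as added) for 1 h at 37 °C, then compound for 1 h at 37 °C. Luminescence was read after 15 min at room temperature.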
# Active calls of the source: *; i = inactive; u = inconclusive; x = no result shown; [ ] = another dose, or the depositor's remark. An excerpt weighted towards active compounds, which were near 1.1% of everything screened. Unless noted, calls come from the whole dose curve; as a rule, active = well fitted curve in the direction sought with a large enough effect; inconclusive = small, poorly fitted or top-dose-only effect, or another doubt; inactive = no such curve, though single readings can be large; an effect the other way counts as inactive or inconclusive.
SMILES,RGS4 inh,BRCA1 expr act,LDHA inh,p53 reactivator,PTHR1 ag
CC(C)(C)C1CCC(=O)N(CCSc2ccccc2)CC1 (configuration not stated),18%,3.5µM*,5,u,-26%
COC(=O)C(Cc1ccc(OC(=O)c2ccccc2Cl)cc1)N1Cc2ccccc2C1=O (configuration not stated),-37%,6.3µM*,-1,u,-25%
COc1ccc(C(=O)COC(=O)CCC(=O)c2ccc3c(c2)OCCO3)cc1,x,x,12,x,x
O=c1oc(Nc2cccc(Cl)c2)nc2ccccc12,12%,7.1µM*,0,10%,-44%
O=C(NCCNC(=O)c1ccc(Br)o1)c1ccc(Br)o1,11%[11.4 µM],-2%,-5,-10%,i
CN(Cc1ccccc1)c1ccccc1NCC(=O)NC(N)=O,x,x,8,x,x
Cc1ccc2nc(-c3ccc(N4C(=N)SC5CS(=O)(=O)CC54)cc3)sc2c1 (configuration not stated),-11%,8.9µM*,-7,u,i
O=C1C(=C2SCCS2)CCc2ccccc21,x,x,63,x,x
c1ccc(CCCc2nc(-c3ccccn3)no2)cc1,17%,7.1µM*,-2,x,-13%[57.5 µM]
Cc1cc(Br)ccc1OCc1nnc(-c2ccccc2)o1,-2%,13µM*,0,x,-90%
S=C(Nc1ccc2c(c1)OCO2)N1CCN(Cc2ccco2)CC1,1%,3.5µM*,4,0%,-79%
COc1ccc(OC)c(NC(=O)NCc2nc(-c3cccc(Cl)c3)oc2C)c1,x,x,7,x,x
Cc1cc(/C=C2/C(=O)N(C)C(=S)N2C)c(C)n1C1CC1,-30%,11µM*,1,u,-33%
CCN1CCN(CCCOc2ccccc2-c2ccccc2)CC1,-24%[56.9 µM],-28%,-19,u,-18%
O=C(Nc1ccc(NC(=O)c2ccco2)cc1)c1cnccn1,-7%,13µM*,-7,26%,i
CC1CCN(S(=O)(=O)c2cn(CC(=O)Nc3ccc(F)cc3Cl)cn2)CC1,x,x,-1,x,x
COc1ccccc1Nc1nc2ccccc2nc1NS(=O)(=O)c1ccc(C)c(C)c1,x,x,2,x,x
CCS(=O)(=O)c1nc(-c2ccc(F)cc2)cc(C(F)(F)F)n1,x,x,4,x,x
O=C(N=C1N=C2C=CC=CN2Cc2ccccc21)c1ccc(S(=O)(=O)N2CCCC2)cc1,9%,u,-7,6%,-13%
CCCCn1c(N)c(N(Cc2ccco2)C(=O)Cn2c(CC)nc3ccccc32)c(=O)[nH]c1=O,x,x,-2,x,x
COc1ccccc1N(CCC#N)C(=O)Cn1nc(C(=O)O)c2ccccc2c1=O,x,x,-5,x,x
O=C(Cc1c(F)cccc1Cl)Nc1nc2ccccc2s1,7%,8.9µM*,-2,-9%,-20%
Cc1ccc(-c2cc(C(=O)NCc3ccccn3)no2)cc1,0%,11µM*,3,u,-3%
COc1cc(/C=C2\SC(=S)NC2=O)ccc1OS(=O)(=O)c1ccccc1,x,x,x,20%,x
Brc1ccccc1OCCOc1cccc2cccnc12,2%,u,-3,11%,-10%
SMILES,RGS4 inh,BRCA1 expr act,LDHA inh,p53 reactivator,PTHR1 ag
CC(C)(C)C1CCc2c(sc3c2C(c2ccc(O)cc2)CC(=O)N3)C1 (configuration not stated),x,x,8,x,x
COc1ccc(CC(=O)c2ccc(OC3OC(CO)C(O)C(O)C3O)cc2O)cc1 (configuration not stated),-14%,11µM*,-1,u,i
COc1ccc(C(=O)N(c2ccc(OC)cc2)S(=O)(=O)c2cccs2)cc1,0%,3%,-2,1%,i
CSc1ccccc1OCc1cc(C(=O)N(C)Cc2ccc(C)o2)no1,u,11µM*,-1,u,-60%
O=C(CSc1nnc(-c2ccncc2)n1C1CC1)c1cc2cc(Cl)ccc2o1,x,x,-4,x,x
O=C1NC(=S)SC1=Cc1cc(Br)ccc1O,u,-40%,-15,x,i
Cc1c(C(=O)NNC(=O)Nc2ccc([N+](=O)[O-])cc2)oc2ccccc12,12%,-14%,-44*,-1%,-24%
CCOc1ccc(C2C=C(c3ccc(C)cc3)Nc3nnnn32)cc1 (configuration not stated),-32%[56.9 µM],-34%,1,9%,-11%[57.5 µM]
CC(C)n1c(/C=C/c2ccccc2)nc2ccccc21,-10%,2.2µM*,-4,u,-16%
C=CCn1c(C)nc2c(sc3nc4c(cc32)COC(C)(C)C4)c1=O,3%,6.3µM*,-2,6%,i
COc1ccc(N2C(=O)CN(C3CCCCC3)[C@H]3CS(=O)(=O)C[C@H]32)cc1,x,x,3,x,x
CCCS(=O)(=O)N1CCN(CC2CC=CCC2)CC1 (configuration not stated),29%,0%,-31*,11%,i
COc1ccc(-c2cc3nc4ccccc4n3c(N)c2C#N)cc1,4%[11.4 µM],4µM*,-6,9%,i
O=C(NC(C1CC1)C1CC1)c1cncc(Br)c1,x,x,-7,x,x
COc1ccc(CCNS(=O)(=O)CCNC(=O)c2ccccc2)cc1,-6%,-24%,-4,11%,i
N/C(=N\OC(=O)c1cccc(F)c1)c1cccc([N+](=O)[O-])c1,-44%,13µM*,-12,8%,i
CC(=O)Nc1sc2c(c1-c1ccc3c(c1)OCO3)CCNC2,x,x,9,x,x
Cc1ccc(/C=C/C(=O)c2ccc(O)cc2)cc1,2%,0%,-3,11µM*,-58%
CCc1nnc(NC(=O)c2ccc(OC)cc2)s1,-8%,7.1µM*,-2,21%,-19%
Cc1ccc(-c2cc3onc(-c4ccccc4)c3c(=O)n2C)cc1,11%,u,-4,u,-52%
CCC(=O)N/C(N)=N/c1nc2ccccc2o1,-21%,2µM*,0,8%,-26%
COc1ccc(Nc2ncnc3ccccc23)cc1,17%,7.9µM*,-6,u,-13%[57.5 µM]
COc1ccc(-c2coc3cc(O)ccc3c2=O)cc1O,13%,13µM*,13,16%,-24%
Cc1cccc(N(C)C(=O)Cn2nc(-c3ccc(Br)cc3)ccc2=O)c1,x,x,4,x,x
COc1ccc(/C=C/C(=O)NC(=S)Nc2ccccn2)cc1,-28%,8.9µM*,-1,29%,i
SMILES,RGS4 inh,BRCA1 expr act,LDHA inh,p53 reactivator,PTHR1 ag
Cc1ccc(SCC(=O)c2ccc3c(c2)OCCO3)c(C)c1,x,x,7,x,x
C#CCCOc1ccc(C(=O)c2ccc(-c3no[n+]([O-])c3C#N)cc2)cc1,x,x,-12,x,x
CN(C)/C=N/c1ncc(C(=O)c2ccccc2)s1,-31%,5.6µM*,-3,17%,-15%[57.5 µM]
Cc1ccc(NC(=O)CC(C)(C)CC(=O)O)c(C)c1,x,x,-4,x,x
N#Cc1ccc(C(=O)NC2CCCCCCC2)cc1,-17%,u,-5,35µM*,-30%
Cc1ccc2[nH]cc(CCn3ccc4c(cnc5ncnn54)c3=O)c2c1,x,x,3,x,x
S=c1[nH]nc(-c2cc(-c3ccccc3)n[nH]2)n1/N=C/c1c(Cl)cccc1Cl,u,-25%,-19,-1%,i
Nc1cc(OCc2ccccc2)ccc1OCc1ccccc1,-13%,11µM*,13,x,-12%
